Assay results reported in the supplement of paper PMC6992640.
± gives the standard deviation of the averaged measurements.

system: HCI01 (cells of a triple-negative basal-like breast cancer xenograft); assay: cell viability (% of vehicle); higher = less cytotoxic; settings: 10 µM; 72 h
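Note: PDX cells carrying CMV promoter-driven luciferase, viability read as total photon flux per second by IVIS imaging following D-luciferin, vehicle control 0.1% DMSO.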

SMILES	cell viability
O=C1C=CC=CC1=C1NC(=C2C=CC=CC2=O)N(c2ccc(C(=O)O)cc2)N1 [Deferasirox]	65.5 ± 9.3
Cl.OC(c1cc(C(F)(F)F)nc2c(C(F)(F)F)cccc12)C1CCCCN1 (stereo unspecified) [Mefloquine hydrochloride]	31.9 ± 1.3
O=C(NC1CCN(CCCCC2(C(=O)NCC(F)(F)F)c3ccccc3-c3ccccc32)CC1)c1ccccc1-c1ccc(C(F)(F)F)cc1 [Lomitapide]	34.8 ± 7.4
CCCCCCCCOc1ccccc1C(=O)Nc1ccc(C(=O)OCC[N+](C)(CC)CC)cc1.[Br-] [Otilonium Bromide]	51.9 ± 1.6
COc1cc(Nc2c(C#N)cnc3cc(OCCCN4CCN(C)CC4)c(OC)cc23)c(Cl)cc1Cl [Bosutinib (SKI-606)]	48.4 ± 2.7
CNC(=O)c1cc(Oc2ccc(NC(=O)Nc3ccc(Cl)c(C(F)(F)F)c3)c(F)c2)ccn1 [Regorafenib]	22.5 ± 4.2
COC1=C(OC)C(=O)C(CCCCCCCCCCO)=C(C)C1=O [Idebenone]	34 ± 2.8
Nc1ncn(C2OC(CO)C(O)C2O)c(=O)n1 (stereo unspecified) [5-Azacytidine]	59.1 ± 13
CC(C)Nc1cc(-c2c[nH]c(C(=O)NC(CO)c3cccc(Cl)c3)c2)c(Cl)cn1 (stereo unspecified)	39 ± 8.9
COc1cc(Nc2ncc(F)c(Nc3ccc4c(n3)N(COP(=O)(O)O)C(=O)C(C)(C)O4)n2)cc(OC)c1OC [Fostamatinib (R788)]	88.3 ± 8.6
CNCCCC12CCC(c3ccccc31)c1ccccc12.Cl [Maprotiline HCl]	89.8 ± 4.9
